Compound activity from PubChem BioAssay.
POLI inh = qHTS for Inhibitors of Polymerase Iota; AID 588590, 2011; 1% of 390,000 active; Pol iota fluorescent replication assay, 10 min; DNA polymerase iota (Homo sapiens), Q9UNA4; Potency, µM (doses to about 115 µM), for the others: at the top dose activity, negative = inhibition, most hits filed as inhibitors; further: potency means the concentration at half of the fitted maximal effect
Target sequence (Q9UNA4 whole entry, looked up): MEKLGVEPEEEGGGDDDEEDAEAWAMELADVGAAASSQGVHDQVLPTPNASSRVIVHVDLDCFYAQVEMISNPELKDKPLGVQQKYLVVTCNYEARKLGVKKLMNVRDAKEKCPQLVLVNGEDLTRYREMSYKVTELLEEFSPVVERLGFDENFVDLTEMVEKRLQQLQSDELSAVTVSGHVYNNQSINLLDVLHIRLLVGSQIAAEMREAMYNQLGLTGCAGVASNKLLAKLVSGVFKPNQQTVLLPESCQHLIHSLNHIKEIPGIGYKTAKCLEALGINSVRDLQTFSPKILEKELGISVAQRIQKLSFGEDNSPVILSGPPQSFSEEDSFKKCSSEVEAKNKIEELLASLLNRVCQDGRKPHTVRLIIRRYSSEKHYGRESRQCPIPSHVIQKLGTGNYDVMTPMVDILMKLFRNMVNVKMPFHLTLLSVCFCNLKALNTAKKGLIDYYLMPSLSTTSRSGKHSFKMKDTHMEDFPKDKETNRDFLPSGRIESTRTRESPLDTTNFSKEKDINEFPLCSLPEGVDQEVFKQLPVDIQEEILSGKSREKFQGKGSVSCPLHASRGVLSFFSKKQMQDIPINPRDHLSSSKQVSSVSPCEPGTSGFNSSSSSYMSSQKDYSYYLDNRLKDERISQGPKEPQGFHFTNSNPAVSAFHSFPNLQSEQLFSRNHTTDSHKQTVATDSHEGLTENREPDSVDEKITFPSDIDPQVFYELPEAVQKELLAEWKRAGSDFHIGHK
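Fluorescent replication assay read twice, at 0 min and 10 min after adding 50 nM (final) substrate. Enzyme (10 nM) and compounds were first incubated 15 min at room temperature; enzyme-free buffer wells were negative controls.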
Pol eta inh-1 = qHTS for Inhibitors of Polymerase Eta | Potency, µM (titrated, usually from 114 µM), for inactives: top-dose activity change, negative = inhibition, most hits filed as inhibitors | DNA polymerase eta (Homo sapiens), Q9Y253 | recombinant Pol eta, fluorescent DNA replication assay | 1.2% of 390,000 active; further: potency means the concentration at half of the fitted maximal effect; on the % scale 0 is the no-effect control and ±100 the full control effect
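Fluorescent replication assay: 50 nM final substrate added after a 15 min room-temperature compound preincubation with 10 nM enzyme. Signal taken at 0 min and again at 10 min.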
Pol kappa inh-1 = qHTS for Inhibitors of Polymerase Kappa; 0.53% of 400,000 active; purified Pol kappa, fluorescent DNA synthesis assay, 10 min; Potency, µM (top dose mostly 107 µM), inactives show at the highest dose activity, negative = inhibition, actives largely listed as inhibitors; DNA polymerase kappa (Homo sapiens), Q9UBT6; further: potency means the concentration at half of the fitted maximal effect; on the % scale 0 is the no-effect control and ±100 the full control effect
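Pol kappa 10 nM + cpd, 15 min RT; start w/ substrate 50 nM final; fluorescence kinetic read, 0 and 10 min. Neg ctrl: buffer, no enzyme.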
POLB inh = qHTS Assay for Inhibitors of DNA Polymerase Beta | P06746 | Pol beta primer extension/strand displacement, fluorescence kinetic | Potency, µM (doses to about 114 µM), for inactives: at the highest dose activity change, negative = inhibition, most hits filed as inhibitors | 1.3% of 340,000 active | AID 485314, 2010; further: potency means the concentration at half of the fitted maximal effect; on the % scale 0 is the no-effect control and ±100 the full control effect
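Enzyme-only controls used 10 nM Pol beta; buffer lacking enzyme served as negative control. Compound preincubated 15 min, then 50 nM substrate added; 0 and 10 min reads at room temperature.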
PI5P4K alpha inh = qHTS for Inhibitors of phosphatidylinositol 5-phosphate 4-kinase (PI5P4K). PI5P4Kalpha enzyme, ADP-Glo luminescence, 60 min; stronger effect = lower value. AID 652105, 2013. max response, %. 1.2% of 330,000 active; active means max response of -50% or lower; inconclusive means between -30% and -50%; inactive means -30% or higher; further: value at the top dose of about 77 µM; on the % scale 0 is the no-effect control and ±100 the full control effect
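Controls without substrate or without enzyme flank wells where PI5P4Kalpha converts substrate using 5 microM ATP (final). Incubation lasts 60 minutes at room temperature; ADP formed is read by ADP-Glo luminescence.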
WRN helicase inh = qHTS for Inhibitors of WRN Helicase; Bifunctional 3'-5' exonuclease/ATP-dependent helicase WRN (Homo sapiens), Q14191; WRN helicase unwinding, fluorescent forked duplex, kinetic; Potency, µM (highest dose often 114 µM), inactives show at the highest dose activity change, negative = inhibition, most hits filed as inhibitors; 0.46% of 360,000 active; further: potency means the concentration at half of the fitted maximal effect; on the % scale 0 is the no-effect control and ±100 the full control effect; nearly all actives have a fitted effect of over 55% in size
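WRN at 20 nM final preincubated with compound 15 min at room temperature; reaction started with 100 nM fluorophore/quencher forked duplex oligonucleotide and 2 mM ATP final. Unwinding followed kinetically by red fluorescence (ex 525, em 598 nm).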
GALK confirm = Confirmation Assay for Inhibitors of Human Galactokinase (GALK) | shares compounds with Pol eta inh-1 | purified GALK, Kinase-Glo ATP depletion luminescence | Potency, µM (top dose mostly 115 µM), without a hit: top-dose activity, negative = inhibition, actives largely listed as inhibitors | 70% of 150 active | AID 2015, 2009
GALK redox cs = Confirmatory Assay for Inhibitors of Human Galactokinase (GALK): Phenol-HRP redox assay counterscreen | AID 2035, 2009 | Phenol red-HRP H2O2 redox cycling, absorbance 600 nm | shares compounds with Pol eta inh-1 | Potency, µM (titrated, usually from 115 µM), inactives show at the highest dose activity change, negative = H2O2 signal, most hits filed as inhibitors | 40% of 150 active
HEK293 viability = Secondary Assay for Inhibitors of Human Galactokinase (GALK): HEK-293 Cell Viability Assay; shares compounds with Pol eta inh-1; HEK-293 viability, ATP luminescence (CellTiter-Glo), 24/48 h; Potency, µM (titrated, usually from 46.1 µM), for the others: top-dose activity change, negative = cytotoxicity, actives largely listed as inhibitors; 10% of 170 active; AID 2547, 2010; further: potency means the concentration at half of the fitted maximal effect; on the % scale 0 is the no-effect control and ±100 the full control effect
Pol kappa inh-2 = qHTS for Inhibitors of Polymerase Kappa: Confirmatory Assay for Cherry-picked Compounds; shares compounds with Pol eta inh-1; purified Pol-kappa, fluorescent strand-displacement substrate; Potency, µM, usual class: inhibitors; 76% of 920 active; further: potency means the concentration at half of the fitted maximal effect
Pol eta inh-2 = qHTS for Inhibitors of Polymerase Eta: Confirmatory Assay for Cherry-picked Compounds | shares compounds with Pol eta inh-1 | Pol eta primer extension, TAMRA/BHQ fluorescence, 10 min | Potency, µM, hits mostly inhibitors | 64% of 2,600 active | AID 720502, 2013; further: potency means the concentration at half of the fitted maximal effect
Active calls of the source: *; [ ] = another dose, or the depositor's remark. An excerpt weighted towards active compounds, which were near 2.8% of everything screened. Unless noted, the call rests on the fitted dose curve; in most records, active means well fitted curve in the direction sought with a large enough effect; inconclusive means small, poorly fitted or top-dose-only effect, or another doubt; inactive means no such curve, though single readings can be large; an effect the other way counts as inactive or inconclusive.

Results for Cc1ccc(Cl)cc1N1CCN(C(=O)CN(c2ccccc2)S(=O)(=O)N(C)C)CC1 ?
POLI inh: 25µM*; Pol eta inh-1: 50µM*; Pol kappa inh-1: inconclusive; POLB inh: 10µM*; PI5P4K alpha inh: -28; WRN helicase inh: -11%[11.6 µM]; Pol kappa inh-2: inconclusive

How did C/C=C(\C)C(=O)Nc1cccc(C2=NOC3(C2)C[C@@H](C(N)=O)N(C(=O)c2ccccc2C(=O)c2ccccc2)C3)c1 (stereo partly specified) do in these assays?
POLI inh: 40%; Pol eta inh-1: -18%; Pol kappa inh-1: -4%; POLB inh: 13%; PI5P4K alpha inh: 3; WRN helicase inh: -2%

What do the screens show for `CCS(=O)(=O)C1=NN2C(=N)/C(=C\c3ccc(OCCOc4cccc(OC)c4)c(OC)c3)C(=O)N=C2S1`?
POLI inh: inconclusive; Pol eta inh-1: 35µM*; Pol kappa inh-1: -25%; POLB inh: 50µM*; PI5P4K alpha inh: -78*; WRN helicase inh: -33%; Pol kappa inh-2: inconclusive; Pol eta inh-2: inconclusive

Results for O=C(Nc1cc([N+](=O)[O-])ccc1O)c1cccc(C(=O)Nc2cc([N+](=O)[O-])ccc2O)c1 ?
POLI inh: 16%; Pol eta inh-1: inconclusive; Pol kappa inh-1: -25%; POLB inh: -1%; PI5P4K alpha inh: -24; WRN helicase inh: -20%[11.6 µM]; Pol eta inh-2: inconclusive

What do the screens show for `COc1ccc2c(c1)cc(C(=O)N/N=C/c1c(O)c(C(=O)O)cc3ccccc13)n2C`?
POLI inh: inconclusive; Pol eta inh-1: 40µM*; Pol kappa inh-1: -22%; POLB inh: 32µM*; PI5P4K alpha inh: -66*; WRN helicase inh: -14%[11.6 µM]; Pol kappa inh-2: 75*; Pol eta inh-2: 85*

How did O=C(c1ccc2c(c1)N(Cc1ccccc1)C(=O)c1ccccc1S2(=O)=O)N1CCOCC1 do in these assays?
POLI inh: 26%; Pol kappa inh-1: -7%; POLB inh: 0%

What do the screens show for `CCS(=O)(=O)C1=NN2C(=N)/C(=C\c3ccc(OS(=O)(=O)c4ccccc4)cc3)C(=O)N=C2S1`?
POLI inh: inconclusive; Pol eta inh-1: 45µM*; Pol kappa inh-1: -33%; POLB inh: inconclusive; PI5P4K alpha inh: -79*; WRN helicase inh: -26%; GALK confirm: 38µM*; GALK redox cs: 3%; HEK293 viability: 4%

Results for COC(=O)c1ccccc1NC1=C/C(=N\S(=O)(=O)c2ccc(C(=O)O)cc2)c2ccccc2C1=O ?
POLI inh: 1.1µM*; Pol eta inh-1: 14µM*; Pol kappa inh-1: inconclusive; POLB inh: 32µM*; PI5P4K alpha inh: inconclusive; WRN helicase inh: inconclusive; GALK confirm: inconclusive; GALK redox cs: 12µM*; HEK293 viability: inconclusive

What do the screens show for `O=C1/C(=C/c2ccc(C(=O)O)cc2)CCC/C1=C\c1ccc(C(=O)O)cc1`?
POLI inh: inconclusive; Pol eta inh-1: 8.9µM*; Pol kappa inh-1: 0%; POLB inh: -9%; PI5P4K alpha inh: inconclusive; WRN helicase inh: -25%[57.1 µM]; Pol eta inh-2: 30*

What do the screens show for `NC(=O)N/N=C\c1ccc([N+](=O)[O-])o1`?
Pol kappa inh-1: -2%[12 µM]

What do the screens show for `CCc1cc[n+](C2=C([O-])c3ccccc3C(=O)/C2=N\S(=O)(=O)c2cccs2)cc1`?
POLI inh: inconclusive; Pol eta inh-1: 50µM*; Pol kappa inh-1: -19%; POLB inh: inconclusive; PI5P4K alpha inh: inconclusive; WRN helicase inh: -32%; Pol eta inh-2: 76*

Results for Cc1cc(C(=O)CCC(=O)N(C)CC(=O)Nc2ccccc2Br)c(C)s1 ?
POLI inh: 4%; Pol eta inh-1: 0%; Pol kappa inh-1: -5%; PI5P4K alpha inh: -9; WRN helicase inh: -2%

What do the screens show for `COc1cc(OC)cc(C(=O)NNC(=O)CCNC(=O)c2ccc(Br)cc2)c1`?
POLI inh: -9%; Pol eta inh-1: -6%; Pol kappa inh-1: 5%; PI5P4K alpha inh: -3; WRN helicase inh: 7%

How did O=[N+]([O-])c1ccc2nc(NN=Cc3ccc(O)cc3)sc2c1 do in these assays?
POLI inh: 33%; Pol eta inh-1: -7%; Pol kappa inh-1: -27%; PI5P4K alpha inh: -29; WRN helicase inh: -9%

How did O=c1[nH]cnc2c1ncn2-c1ccc(Cl)cc1 do in these assays?
POLI inh: -7%; Pol eta inh-1: 0%; Pol kappa inh-1: -8%; PI5P4K alpha inh: 1; WRN helicase inh: -29%

Results for COc1cccc(-c2cn3c(n2)sc2cc(C(=O)NCCCc4ccccc4)ccc23)c1 ?
POLI inh: 10%; Pol eta inh-1: -14%; Pol kappa inh-1: 2%; POLB inh: 5%

How did COc1ccccc1/C=C1/SC(=O)N(CCC(=O)Nc2ccc(S(=O)(=O)Nc3nccs3)cc2)C1=O do in these assays?
POLI inh: 50µM*; Pol eta inh-1: 20µM*; Pol kappa inh-1: -14%; POLB inh: inconclusive; PI5P4K alpha inh: -29; WRN helicase inh: inconclusive; Pol eta inh-2: inconclusive
